Test results taken from a collection of fitness landscapes (doi:10.1016/j.celrep.2020.107928).
The full ranking holds about 81,000 sequences; the median of “one-hybrid fitness for binding NBS DNA” is about -0.1, and the highest 2% start at about 0.36. Shown is part of a subset that was picked to be rich in the highest values.

B1: Caulobacter ParB omega fusion; a variant is named by its letters at X, in order, B8GW30 (parent)
chain: MESVVVGEPGMSEGRRGLGRGLSALLGEVDAAPAQAPGEQLGGSREAPIEILQRNPDQPRRTFREEDLEDLSNSIREKGVLQPILVRPSPDTAGEYQIVAGERAWRAAQRAGLKTVPIMVRELDDLAVLEIGIIENVQRADLNVLEEALSYKVLMEKFERTQENIAQTIGKSXSHVANXMRLLXLPDEVQSYLVSGELTAXHARAIAAAADPVALAKQIIEGGLSVRETEALARKAPNLSAGKSKGGRPPRVKDTDTQALESDLSSVLGLDVSIDHRGSTGTLTITYATLEQLDDLCNRLTRGI

Variants of: B1
Assay: one-hybrid fitness for binding NBS DNA (the Noc-binding site; scaled: cognate 1, non-cognate 0); higher = stronger binding
Conditions: with NBS DNA site
Summary of the method: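 On M9-minus-histidine containing 0.1 mM IPTG and 5 mM 3-AT, E. coli USO cells with a HIS3 reporter, site 19 bp from the promoter, grew 48 hours at 37°C to select Caulobacter ParB libraries randomised at four specificity codons. Plasmids from before and after were Illumina-sequenced, with three replicate libraries pooled and variants under 10 reads left out. Fitness is the log change in variant-to-wild-type read ratio, rescaled against cognate and non-cognate.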

Row | Variant | one-hybrid fitness for binding NBS DNA
1 | SVQD | ≤ 0.2
2 | CSRY | ≤ 0.2
3 | EQAR | ≤ 0.2
4 | RYPY | ≤ 0.2
5 | WMPP | ≤ 0.2
6 | AHEF | ≤ 0.2
7 | GQCW | ≤ 0.2
8 | EIHG | ≤ 0.2
9 | GPST | ≤ 0.2
10 | VMSA | ≤ 0.2
11 | LYRR | ≤ 0.2
12 | GDTA | ≤ 0.2
13 | QVYR | 0.306
14 | QVLR | 0.305
15 | QVSN | ≤ 0.2
16 | QVGD | ≤ 0.2
17 | QVAR | 0.384
18 | QVGP | ≤ 0.2
19 | QVSD | ≤ 0.2
20 | QVSR | 0.38
21 | QVRR | 0.77
22 | QVGR | 0.426
23 | QVFR | 0.302
24 | QVAH | ≤ 0.2

Row | Variant | one-hybrid fitness for binding NBS DNA
25 | GHLS | ≤ 0.2
26 | CPPV | ≤ 0.2
27 | SSGL | ≤ 0.2
28 | QAQG | ≤ 0.2
29 | VSSH | ≤ 0.2
30 | ELVL | ≤ 0.2
31 | DGRA | ≤ 0.2
32 | PHAM | ≤ 0.2
33 | TTRG | ≤ 0.2
34 | QVHN | ≤ 0.2
35 | QVKR | 0.786
36 | QVHD | ≤ 0.2
37 | QVHR | 0.436
38 | QVKG | ≤ 0.2
39 | QVVR | 0.285
40 | SFPV | ≤ 0.2
41 | PNKV | ≤ 0.2
42 | CGYT | ≤ 0.2
43 | FDPN | ≤ 0.2
44 | SLHW | ≤ 0.2
45 | LRRR | 0.483
46 | LRKR | 0.452
47 | LRVR | 0.207
48 | LCKR | 0.207

Row | Variant | one-hybrid fitness for binding NBS DNA
49 | LRYR | ≤ 0.2
50 | LRDR | ≤ 0.2
51 | LRGN | ≤ 0.2
52 | TTRD | ≤ 0.2
53 | YFPL | ≤ 0.2
54 | PYKL | ≤ 0.2
55 | RHSS | 0.438
56 | RKSS | 0.544
57 | RFSS | 0.231
58 | RLSS | 0.411
59 | RLSN | ≤ 0.2
60 | RKSP | ≤ 0.2
61 | RKSN | ≤ 0.2
62 | RCSS | 0.522
63 | RLSD | ≤ 0.2
64 | RHSP | ≤ 0.2
65 | RPSS | ≤ 0.2
66 | RHSN | ≤ 0.2
67 | TAMR | ≤ 0.2
68 | PIWS | ≤ 0.2
69 | TISQ | ≤ 0.2
70 | GDNM | ≤ 0.2
71 | KDTE | ≤ 0.2
72 | EWSR | ≤ 0.2

Row | Variant | one-hybrid fitness for binding NBS DNA
73 | APCT | ≤ 0.2
74 | RASH | ≤ 0.2
75 | RASN | ≤ 0.2
76 | RSSS | 0.437
77 | RMSS | 0.439
78 | RSSD | ≤ 0.2
79 | RMSH | ≤ 0.2
80 | RASS | 0.421
81 | RSSP | ≤ 0.2
82 | RMSD | ≤ 0.2
83 | LPKA | ≤ 0.2
84 | QSPH | ≤ 0.2
85 | HLSL | ≤ 0.2
86 | NDNR | ≤ 0.2
87 | NAKL | ≤ 0.2
88 | QILN | ≤ 0.2
89 | TTWI | ≤ 0.2
90 | SQRH | ≤ 0.2
91 | QKCM | ≤ 0.2
92 | QACS | 0.272
93 | QCCR | 0.599
94 | QACR | 0.447
95 | QMCM | ≤ 0.2
96 | QPCR | ≤ 0.2

Row | Variant | one-hybrid fitness for binding NBS DNA
97 | QMCY | 0.212
98 | QMCR | 0.509
99 | QECR | ≤ 0.2
100 | QKCR | 0.519
101 | QACH | ≤ 0.2
102 | QKCD | ≤ 0.2
103 | SHHD | ≤ 0.2
104 | AWRT | ≤ 0.2
105 | FPKF | ≤ 0.2
106 | NPPH | ≤ 0.2
107 | KTTD | ≤ 0.2
108 | EIVG | ≤ 0.2
109 | PQLT | ≤ 0.2
110 | LLMK | ≤ 0.2
111 | QSCR | 0.493
112 | QTCR | 0.679
113 | QSCN | ≤ 0.2
114 | QHCN | ≤ 0.2
115 | QICS | 0.216
116 | QICG | ≤ 0.2
117 | QHCS | 0.279
118 | QTCG | ≤ 0.2
119 | QTCF | ≤ 0.2
120 | QICR | 0.377

Row | Variant | one-hybrid fitness for binding NBS DNA
121 | QSCD | ≤ 0.2
122 | QHCR | 0.473
123 | SPDS | ≤ 0.2
124 | SFYS | ≤ 0.2
125 | PAKH | ≤ 0.2
126 | GLKV | ≤ 0.2
127 | DMTR | ≤ 0.2
128 | PHDI | ≤ 0.2
129 | QGRR | 0.33
130 | QSYD | ≤ 0.2
131 | QCYR | 0.606
132 | QSYR | 0.458
133 | QSRR | 1
134 | QDRR | 0.275
135 | QWYR | 0.201
136 | QGYR | ≤ 0.2
137 | HTCT | ≤ 0.2
138 | HKQR | ≤ 0.2
139 | IERR | ≤ 0.2
140 | GCNT | ≤ 0.2
141 | VMRG | ≤ 0.2
142 | EMRQ | ≤ 0.2
143 | IITW | ≤ 0.2
144 | YLQI | ≤ 0.2

Row | Variant | one-hybrid fitness for binding NBS DNA
145 | KCMT | ≤ 0.2
146 | KSMR | ≤ 0.2
147 | KCMR | ≤ 0.2
148 | KRMD | ≤ 0.2
149 | DRMT | ≤ 0.2
150 | KRMR | 0.51
151 | KRMN | ≤ 0.2
152 | KRMS | 0.396
153 | KRMT | 0.539
154 | TALF | ≤ 0.2
155 | RADT | ≤ 0.2
156 | RANT | 0.496
157 | RIDT | ≤ 0.2
158 | RINT | 0.554
159 | RSDT | ≤ 0.2
160 | RTDT | 0.284
161 | RSNT | 0.503
162 | RSNN | ≤ 0.2
163 | RINP | ≤ 0.2
164 | RTNN | ≤ 0.2
165 | RTNT | 0.636
166 | RANP | ≤ 0.2
167 | WWTD | ≤ 0.2
168 | LSRK | ≤ 0.2

Row | Variant | one-hybrid fitness for binding NBS DNA
169 | SSTW | ≤ 0.2
170 | ASEC | ≤ 0.2
171 | SYLM | ≤ 0.2
172 | SHDP | ≤ 0.2
173 | PPLD | ≤ 0.2
174 | IVCR | ≤ 0.2
175 | GYLC | ≤ 0.2
176 | RCNT | 0.589
177 | RPNT | ≤ 0.2
178 | RMNT | 0.546
179 | RFNT | 0.279
180 | RHND | ≤ 0.2
181 | RMNH | 0.26
182 | RHNT | 0.508
183 | RHDT | 0.258
184 | RMDT | 0.226
185 | ADTR | ≤ 0.2
186 | WVAC | ≤ 0.2
187 | TAAM | ≤ 0.2
188 | SGRG | ≤ 0.2
189 | CNSI | ≤ 0.2
190 | HRTD | ≤ 0.2
191 | KSYC | ≤ 0.2
192 | QCRR | 1.13

Row | Variant | one-hybrid fitness for binding NBS DNA
193 | QPRR | 0.365
194 | QPYR | ≤ 0.2
195 | QIYR | 0.348
196 | QIRR | 0.867
197 | QIPR | 0.203
198 | QWRR | 0.355
199 | QERR | 0.245
200 | GWMI | ≤ 0.2
201 | TGPP | ≤ 0.2
202 | RGHW | ≤ 0.2
203 | KLGK | ≤ 0.2
204 | AATY | ≤ 0.2
205 | KFTC | ≤ 0.2
206 | SYMR | ≤ 0.2
207 | GWRK | ≤ 0.2
208 | FEGS | ≤ 0.2
209 | RYNH | 0.209
210 | RYVR | 0.269
211 | RYKG | ≤ 0.2
212 | RYNR | 0.519
213 | RYDR | 0.207
214 | RYSP | ≤ 0.2
215 | RYHR | 0.471
216 | RYHH | ≤ 0.2

Row | Variant | one-hybrid fitness for binding NBS DNA
217 | RYKR | 0.744
218 | RYSD | ≤ 0.2
219 | RYSR | 0.452
220 | RYHP | ≤ 0.2
221 | THIG | ≤ 0.2
222 | RYQN | ≤ 0.2
223 | RYGP | ≤ 0.2
224 | RYGH | ≤ 0.2
225 | RYYR | 0.404
226 | RYQP | ≤ 0.2
227 | RYPR | ≤ 0.2
228 | RYLR | 0.354
229 | RYRR | 0.726
230 | RYWR | 0.269
231 | RYQR | 0.44
232 | RYGR | 0.432
233 | RYIR | 0.203
234 | QYAV | ≤ 0.2
235 | ENTF | ≤ 0.2
236 | ECNK | ≤ 0.2
237 | PSCV | ≤ 0.2
238 | ALDS | ≤ 0.2
239 | AKVC | ≤ 0.2
240 | RYAP | ≤ 0.2

Row | Variant | one-hybrid fitness for binding NBS DNA
241 | RYFR | 0.241
242 | RYCN | ≤ 0.2
243 | RYAR | 0.43
244 | RYCD | ≤ 0.2
245 | RYCR | 0.377
246 | REYM | ≤ 0.2
247 | RFAG | ≤ 0.2
248 | QMRK | 0.387
249 | QMYK | ≤ 0.2
250 | QSYK | ≤ 0.2
251 | QSRK | 0.376
252 | QCRK | 0.478
253 | QAYK | ≤ 0.2
254 | QPRK | ≤ 0.2
255 | QLRK | 0.336
256 | QMDK | ≤ 0.2
257 | QARK | 0.37
258 | QCYK | ≤ 0.2
259 | QADK | ≤ 0.2
260 | GVLR | ≤ 0.2
261 | WSLR | ≤ 0.2
262 | LIRR | ≤ 0.2
263 | KRDL | ≤ 0.2
264 | YEVL | ≤ 0.2

Row | Variant | one-hybrid fitness for binding NBS DNA
265 | QTDK | ≤ 0.2
266 | QTRK | 0.546
267 | QTYK | ≤ 0.2
268 | QKNK | ≤ 0.2
269 | QKRK | 0.429
270 | QKDK | ≤ 0.2
271 | YNVR | ≤ 0.2
272 | VWSR | ≤ 0.2
273 | HGEV | ≤ 0.2
274 | TVPQ | ≤ 0.2
275 | CGVE | ≤ 0.2
276 | NGAE | ≤ 0.2
277 | FGYR | ≤ 0.2
278 | CGYR | ≤ 0.2
279 | FGAR | 0.385
280 | CGAE | 0.595
281 | CGFR | ≤ 0.2
282 | FGFR | ≤ 0.2
283 | CGAR | 0.441
284 | ITGA | ≤ 0.2
285 | QREE | ≤ 0.2
286 | CKNS | ≤ 0.2
287 | ATHI | ≤ 0.2
288 | YEAF | ≤ 0.2

Row | Variant | one-hybrid fitness for binding NBS DNA
289 | WRNM | ≤ 0.2
290 | TRHT | 0.364
291 | LQMW | ≤ 0.2
292 | YQHT | ≤ 0.2
293 | QPGR | ≤ 0.2
294 | QIGR | 0.437
295 | QIGD | ≤ 0.2
296 | QTGG | 0.204
297 | QTGR | 0.813
298 | QIGS | 0.295
299 | QGGR | ≤ 0.2
300 | QTGM | 0.3
301 | QSGP | ≤ 0.2
302 | QCGR | 0.764
303 | QSGR | 0.547
304 | QSGH | ≤ 0.2
305 | LCEP | ≤ 0.2
306 | GKTT | ≤ 0.2
